Experiment [1] is described as follows: qHTS assay for small molecule agonists of the p53 signaling pathway (AID 651631; calls by dose curve; also: nearly all actives have a fitted effect of over 15% in size). In a few lines: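 p53RE-bla HCT-116 cells; compounds 16 h, 37 °C; LiveBLAzer B/G FRET substrate 2 h RT; fluorescence intensity read-out, qHTS format.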
Experiment [2] is described as follows: qHTS assay for small molecules that induce genotoxicity in human embryonic kidney cells expressing luciferase-tagged ATAD5 (AID 651632). Also: nearly all actives have a fitted effect of over 15% in size. In a few lines:
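Quantitative HTS in HEK293T expressing luciferase-tagged ATAD5, whose levels rise upon DNA damage. Exposure ran 16 hr at 37C and 5% CO2, with luminescence read 30 min after Amplite addition at room temperature.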

The nature of experiment [3]: qHTS assay for small molecule agonists of the p53 signaling pathway - cell viability (AID 651633; calls by dose curve;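 also: p53RE-bla HCT reporter cells with a stable beta-lactamase p53 reporter; series mostly up to about 83 µM; nearly all actives have a fitted effect of over 30% in size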). In a few lines: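 Viability counter-read: CellTiter-Glo luminescence (30 min, room temperature) in the same p53RE-bla plates. These plates had been exposed to compounds for 16 h at 37 C.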
A short description of experiment [4]: qHTS assay for small molecules that induce genotoxicity in human embryonic kidney cells expressing luciferase-tagged ATAD5 - cell viability (AID 651634; calls by dose curve; also: nearly all actives have a fitted effect of over 25% in size). In a few lines: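 After 15.5 hr incubation with compound at 37C, 5% CO2, HEK293T ATAD5-luciferase cells received CellTiter-Fluor reagent; fluorescence intensity was quantified following 30 min at 37C.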
Experiment [5] in a line: qHTS assay for small molecule disruptors of the mitochondrial membrane potential - cell viability (AID 720634; calls by dose curve;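 also: human HepG2 liver cancer cells; series mostly up to about 83 µM; nearly all actives have a fitted effect of over 20% in size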). Put shortly: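 ATP-based luminescent viability readout (CellTiter-Glo, 30 min, room temperature) in HepG2 cells multiplexed with the m-MPI membrane potential dye; compound exposure lasted 1 hr at 37 C.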
Experiment [6] in a line: qHTS assay for small molecule disruptors of the mitochondrial membrane potential (AID 720635). Also: potency is read from the fitted curve at half-maximal effect. Put shortly:
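Mitochondrial membrane potential tracked with Mito-MPS dye, red aggregates (ex 540/em 590 nm) against green monomers (ex 490/em 535 nm). Compound treatment 1 hr at 37C, dye 30 min in HepG2.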

Experiment [7] can be described thus: qHTS assay to test for compound auto fluorescence at 590 nm (red) in HepG2 cells (AID 720674). Put shortly:
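1 hr compound incubation on HepG2 cells, 37 C, 5% CO2; plate read ex 540 nm / em 590 nm; intensities reported as Rose Bengal sodium equivalents.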

Experiment [8] can be described thus: qHTS assay to test for compound auto fluorescence at 535 nm (green) in HepG2 cells (AID 720675).
Experiment [9] in a line: qHTS assay to test for compound auto fluorescence at 460 nm (blue) in HEK293 cells (AID 720678). Put shortly: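 Intrinsic compound fluorescence is recorded in live HEK293 cultures after overnight incubation at 37C, 5% CO2, using excitation 405 nm and emission 460 nm. Values are referenced to triamterene.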
Experiment [10] can be described thus: qHTS assay to test for compound auto fluorescence at 590 nm (red) in HEK293 cells (AID 720679). Put shortly:
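Red autofluorescence, HEK293 cells: 2,000 cells/well; attach 4-5 hr 37C; add 23 nL cpd or DMSO; incubate o/n 37C 5% CO2; read Ex540/Em590; Rose Bengal sodium reference.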

The results in this text go back to PubChem BioAssay (Tox21).

Unmarked numbers belong to inactive results. Records with an inconclusive call do not appear. Active and inactive are the calls of the source. Unless noted, calls follow the shape of the dose curve; as a rule, active = well fitted curve in the direction sought with a large enough effect in the repeat runs; inconclusive = weak or mixed curves; inactive = no such curve, though single readings can be large; an effect the other way counts as inactive or inconclusive. Positions of bridges follow the written chain, without caps; N, C: chain ends. Non-standard residues stand in square brackets, D forms with d. Residues, ends and D or L forms follow the SMILES beside them. hArg = N=C(N)NCCCC[C@H](N)C(=O)O; Mpa = O=C(O)CCS

In the case of `Cc1ccccc1C(N)=O`, the compound was classed as inactive in experiment [1], in [2], in experiment [3], in [5], in experiment [7] and in [8]. For the same compound, the call in experiment [9] and in experiment [10] was inactive. Also, the Potency result in experiment [4] and in experiment [6] was “inactive” in each case.
Regarding `CCOC(CN1CCN(CC(C)C(=O)c2ccccc2)CC1)c1ccccc1` (stereo not drawn), the compound was called inactive in [1], in experiment [2], in experiment [3], in [5], in [7] and in experiment [8]. The result in [9] and in experiment [10] was inactive. In addition, the Potency result in experiment [4] and in experiment [6] was “inactive” in each case.
In the case of `CC(Oc1cc(Cl)ccc1Cl)C(=O)O` (stereo not drawn), the compound was called inactive in [1], in [2], in [3], in [5], in experiment [7] and in experiment [8]. Also, the compound was called inactive in experiment [9] and in experiment [10]. Besides, the Potency result in [4] is “inactive”.
`CCCCCCCCCCOC(C)=O`: the compound was called inactive in [1], in experiment [2], in experiment [3], in [5], in experiment [7] and in experiment [8]. Moreover, in experiment [9], the outcome was inactive. Moreover, the Potency entry in experiment [4] and in [6] was “inactive” each time.
As for `CCCCSCCCC`, the compound was called inactive in [1], in experiment [2], in experiment [3], in experiment [5], in [7] and in experiment [8]. Further, the outcome in [9] and in experiment [10] was inactive. Further, the Potency entry in [4] and in [6] was “inactive” in each case.
`Cc1ccnc(N)c1`: the compound was classed as inactive in experiment [1], in experiment [2], in experiment [3], in experiment [5], in experiment [7] and in experiment [8]. For the same compound, the call in experiment [10] was inactive. The Potency result in experiment [4] and in [6] was “inactive” in each case.
Regarding `CCOC(=O)CC1(C)OCC(C)O1` (stereo not drawn), the result in experiment [1], in [2], in experiment [3], in experiment [5], in experiment [8] and in [9] was inactive. Further, in experiment [10], the compound was called inactive. Also, the Potency entry in experiment [4] and in experiment [6] was “inactive” in each case.
Take `CCCCCCCCCOC(=O)c1ccccc1C(=O)OCCCCCCCCC`: the outcome in experiment [1], in experiment [2], in experiment [3], in experiment [5], in [7] and in [8] was inactive. Moreover, the compound was classed as inactive in [10]. In addition, the Potency result in experiment [4] and in [6] was “inactive” in each case.
Take `Cc1c(N)cccc1Cl`: the compound was classed as inactive in [1], in [2], in [3], in experiment [5], in experiment [7] and in experiment [8]. In addition, the result in [9] and in [10] was inactive. The Potency result in [4] and in experiment [6] was “inactive” throughout.
`CC(=O)O[Si](C)(OC(C)=O)OC(C)=O`: the compound was classed as inactive in [1], in experiment [2], in experiment [3], in experiment [7], in [8] and in experiment [9]. Moreover, the compound was classed as inactive in experiment [10]. In experiment [4], the Potency entry was “inactive”. Besides, the Potency in experiment [6] is 17.7 µM (active).
For `Cc1cc(C)c(C(=O)O)c(C)c1`, the compound was classed as inactive in experiment [1], in experiment [2], in experiment [5], in experiment [7], in [8] and in [9]. In addition, the outcome in [10] was inactive. For the same compound, the Potency result in experiment [4] and in experiment [6] was “inactive” throughout.
Turning to `CCCCCc1cccc(=O)o1`, the call in [1], in experiment [2], in [7], in experiment [8] and in experiment [10] was inactive. Further, the Potency entry in experiment [4] and in experiment [6] was “inactive” each time.
As to `CCCCOC(=O)[C@H](C)O`, the compound was classed as inactive in [1], in experiment [2], in experiment [5], in experiment [7], in experiment [8] and in [9]. Further, the result in experiment [10] was inactive. In [4], the Potency result was “inactive”.
On to `NC(=O)[C@@H]1CSSCCC(=O)N[C@@H](CCCCN=C(N)N)C(=O)NCC(=O)N[C@@H](CC(=O)O)C(=O)N[C@@H](Cc2c[nH]c3ccccc23)C(=O)N2CCC[C@H]2C(=O)N1` ([Mpa][hArg]GDWPC-NH2; disulfide 1-7), for which the outcome in [1], in experiment [2], in experiment [3], in [7], in experiment [8] and in experiment [10] was inactive. In addition, the Potency entry in experiment [4] and in experiment [6] was “inactive” throughout.
Take `O=C1OCCO1`: the compound was classed as inactive in experiment [1], in experiment [2], in experiment [3], in experiment [7], in experiment [8] and in [9]. For the same compound, the compound was classed as inactive in [10].
Turning to `CC1c2ccccc2CN1NC(=O)c1ccc(Cl)c(S(N)(=O)=O)c1` (stereo not drawn), the compound was classed as inactive in [1], in experiment [2], in experiment [3], in experiment [5], in [8] and in experiment [9]. The compound was classed as inactive in experiment [10]. The Potency result in experiment [6] was “inactive”.
With `CCO[Si](CC)(OCC)OCC`, the result in experiment [1], in experiment [2], in experiment [3], in experiment [5], in [7] and in experiment [8] was inactive. The compound was called inactive in experiment [9]. Besides, in [6], the Potency was 61.1 µM (active).
`CCCCOC(=O)C(C)O` (stereo not drawn): the result in experiment [1], in experiment [2], in experiment [3], in experiment [7], in experiment [8] and in experiment [9] was inactive. In addition, the compound was called inactive in [10]. In addition, the Potency entry in experiment [4] and in experiment [6] was “inactive” in each case.
Consider `N#Cc1cscn1`, for which the call in [1], in experiment [2], in experiment [3], in experiment [8], in experiment [9] and in experiment [10] was inactive. Further, the Potency result in experiment [4] and in experiment [6] was “inactive” throughout.
Turning to `CC(=O)CCc1ccc(OC(C)=O)cc1`, the result in experiment [1], in experiment [2], in experiment [3], in [5], in experiment [8] and in experiment [9] was inactive. Also, the Potency entry in experiment [6] is “inactive”.
For `CC(=O)C1C(=O)C=C(C)OC1=O` (stereo not drawn), the compound was classed as inactive in experiment [1], in experiment [2], in [5], in experiment [7], in [8] and in experiment [9]. Besides, in experiment [10], the result was inactive. The Potency entry in experiment [4] is “inactive”.
In the case of `CCCCCCCCCCCCCCCCCC#N`, the compound was classed as inactive in [1], in [2], in [3], in experiment [7], in experiment [8] and in experiment [9]. Moreover, in experiment [10], the compound was classed as inactive. Further, the Potency result in experiment [6] was “inactive”.
For the compound `C=CCCCC`, the call in experiment [1], in experiment [2], in [3], in experiment [7] and in [8] was inactive. Moreover, the Potency result in experiment [4] was “inactive”.
Turning to `NCC1(Cc2noc(=O)[nH]2)CCCCC1`, the compound was called inactive in experiment [1], in experiment [2], in experiment [3], in experiment [5], in experiment [8] and in [9]. Further, in experiment [10], the compound was classed as inactive.
For the compound `O=C(O)CCCCCC(=O)O`, the outcome in experiment [1], in experiment [2], in experiment [5], in experiment [7], in experiment [8] and in [9] was inactive. The call in [10] was inactive. Further, the Potency result in experiment [4] and in experiment [6] was “inactive” each time.
`CC1=NN(c2ccc(S(=O)(=O)O)cc2)C(=O)C1`: the call in experiment [1], in experiment [2], in experiment [3], in experiment [7], in [8] and in experiment [9] was inactive. The outcome in [10] was inactive. The Potency result in experiment [4] and in experiment [6] was “inactive” throughout.
Regarding `CC(C)CCOC(=O)c1ccccc1`, the call in [1], in experiment [2], in [3], in experiment [8], in experiment [9] and in experiment [10] was inactive. For the same compound, the Potency result in experiment [4] and in [6] was “inactive” in each case.
